Compound activity as filed in PubChem.
DAX1 inh-1 = NR0B1 (DAX1) inhibition. P51843. HEK293 Gal4-DAX1 luciferase reporter, luminescence. inhibition, % at 6.75 µM. 0.99% of 340,000 active;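 active means inhibition above the mean over all tested compounds plus 3 SD, cut at about 4.2% in these data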;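 further: 0% = DAX1-transfected cells with DMSO and 100% = empty-vector control cells with DMSO; inhibition shows as a rise in luminescence from relieved DAX1 repression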
ssDAF-12 act = activates DAF-12 receptor from parasite S. stercoralis; HEK293 ssDAF-12/GRIP1 lit1-tk-luc reporter, luminescence; % of 3 µM dafachronic acid response; activation, % at 6.8 µM; 1% of 370,000 active; AID 652126;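 active means activation above the mean over all tested compounds plus 3 SD, cut at about 0.9% in these data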;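 further: 0% = DMSO-only wells and 100% = 3 µM delta7-dafachronic acid wells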
DAX1 inh-2 = DAX1 (NR0B1) inhibition, primary screen | HEK293T StAR-luciferase reporter, SF-1/DAX-1 repression relief | inhibition, % at 6.8 µM | 1.1% of 370,000 active;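 active means inhibition above the mean over all tested compounds plus 3 SD, cut at about 3.6% in these data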;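 further: 0% = DAX-1 cells with DMSO and 100% = cells lacking DAX-1 with DMSO; higher inhibition means more luminescence from relief of DAX-1 repression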
hgDAF12 agonist = agonists of H. glycines DAF-12 nuclear receptor; HEK293 GAL4-hgDAF12 UAS-luciferase reporter, agonist luminescence; normalized to butyrate control; activation, % at 6.8 µM; 1.8% of 370,000 active; AID 687014;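 active means activation above a cutoff set at the mean of all screened compounds plus 3 SD, cut at about 10% in these data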;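 further: 0% = DMSO wells and 100% = sodium butyrate wells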
hcDAF12 agonist = activators of H. contortus DAF-12 nuclear receptor. AID 652067. HEK293 hcDAF-12 lit1-tk-luc reporter, luminescence; 0% DMSO, 100% Δ7-dafachronic acid. activation, % at 6.8 µM. 1.4% of 370,000 active;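 active means activation above the mean of all tested compounds plus 3 SD, cut at about 5.5% in these data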;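 further: 100% = response to 3 µM Δ7-dafachronic acid high control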
LXR ag = LXR-beta agonism as hcDAF-12 counter-screen. shares compounds with hcDAF12 agonist. activation, % at 6.8 µM. HEK293 Gal4-LXR tk-luc reporter, luminescence, 24 h; normalized: DMSO 0%, positive control 100%. AID 743027. 3,400 tested, under 10 active;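 active means mean percent activation of the reporter above a cutoff set as the average over tested compounds plus their standard deviation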
Target sequence (P55055 whole entry, looked up, the tested form may be a part): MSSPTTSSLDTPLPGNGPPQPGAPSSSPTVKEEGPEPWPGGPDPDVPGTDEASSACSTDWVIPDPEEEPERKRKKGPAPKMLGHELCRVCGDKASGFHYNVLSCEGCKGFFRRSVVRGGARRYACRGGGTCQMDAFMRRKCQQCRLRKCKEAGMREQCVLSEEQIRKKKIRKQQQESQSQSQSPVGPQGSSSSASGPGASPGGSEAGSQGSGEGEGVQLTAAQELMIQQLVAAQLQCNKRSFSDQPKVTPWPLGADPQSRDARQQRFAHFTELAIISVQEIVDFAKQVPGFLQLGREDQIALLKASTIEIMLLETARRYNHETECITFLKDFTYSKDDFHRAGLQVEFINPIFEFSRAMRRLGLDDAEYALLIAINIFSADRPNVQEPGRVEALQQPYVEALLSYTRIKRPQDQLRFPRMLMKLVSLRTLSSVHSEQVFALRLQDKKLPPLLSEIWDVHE
hcDAF12 ag = confirmation of H. contortus DAF-12 agonists; HEK293 hcDAF-12 lit1-tk-luc reporter, luminescence; % of Δ7-dafachronic acid response; AID 743032; 61% of 3,400 active; activation, % at 6.8 µM; shares compounds with hcDAF12 agonist;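 active means mean activation across triplicate tests above the threshold derived from the earlier primary screen, cut at about 5.5% in these data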;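 further: 0% = DMSO only wells and 100% = 3 µM Δ7-dafachronic acid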
hgDAF12 ag = confirmation of H. glycines DAF-12 agonists; 80% of 3,300 active; shares compounds with hgDAF12 agonist; activation, % at 6.8 µM; AID 743050; HEK293 GAL4-hgDAF12 luciferase reporter, agonist mode; percent of butyrate response;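 active means mean activation over triplicate wells above the hit cutoff derived from the earlier primary screen, cut at about 11% in these data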;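 further: 0% = DMSO low control and 100% = 2 mM sodium butyrate high control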
LXR ag 2 = LXR-beta agonism as DAF-12 counter-screen. shares compounds with hgDAF12 agonist. HEK293 Gal4-LXR luciferase reporter, 24 h. activation, % at 6.8 µM. 3,300 tested, under 10 active;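 active means mean activation of the triplicate above a set limit carried over from the primary screen, none filed active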
* hit, by the source's call; x = no result given. In the library only some 4.1% were active in any assay of this set; here they are far more common.

SMILES	DAX1 inh-1	ssDAF-12 act	DAX1 inh-2	hgDAF12 agonist	hcDAF12 agonist	LXR ag	hcDAF12 ag	hgDAF12 ag	LXR ag 2
Cc1ccc(NC(=O)C(=O)c2c[nH]c3ccccc23)cc1	3	1	2	20*	7.2*	2	5	22*	1
N#Cc1ccc(C(=O)Nc2nnc(-c3ccco3)o2)cc1	0	-2	0	7	0	x	x	x	x
c1ccc2c(-c3csc(-c4ccncc4)n3)c[nH]c2c1	-1	1.6*	1	28*	13*	1	14*	15*	0
Nc1nc(Nc2ccccc2)nc2ccccc12	0	1.7*	3.6*	15*	9.9*	1	5	16*	1
O=C(CN(Cc1ccccc1)C(=O)CCC(=O)Nc1nccs1)NCc1ccc(F)cc1	1	-1	0	-2	0	x	x	x	x
COc1cccc(C(=O)O/N=C(\N)c2ccc(C)cc2)c1	4.5*	0	2	16*	9.7*	1	7.2*	20*	1
COCCCNC(=O)C[C@H]1C[C@@]2(C(=O)OC)C(=C[C@H](COCc3ccccc3)O[C@@H]2C)N(Cc2ccco2)C1=O	x	0	0	4	2	x	x	x	x
COc1cccc(C(=O)Nc2ccc3ccccc3c2)c1	-2	0	2	17*	7.5*	2	9.9*	24*	2
Fc1ccccc1Nc1nc2ccccc2o1	2	1	3	16*	8.2*	2	9.0*	19*	1
CSc1ccc(NC(=O)Nc2cc(C)ccn2)cc1	2	0.9*	3	19*	7.0*	2	9.5*	18*	1
COC(=O)c1cc(=O)n(Cc2ccco2)c(=Nc2ccccc2)s1	x	-2	-2	10	-1	x	x	x	x
CCN(CC)S(=O)(=O)c1ccc2oc(Nc3ccccc3)nc2c1	1	0	0	4	2	x	x	x	x
Cc1cc(C)cc(S(=O)(=O)N2CCN(c3nc(-c4cccs4)nc4ccccc34)CC2)c1	x	-1	x	-1	-4	x	x	x	x
CC(=O)N1CCc2cc(Br)c(S(=O)(=O)NCc3ccc(Cl)cc3)cc21	x	-2	-1	-2	-1	x	x	x	x
O=C(Nc1ccc(Cl)cc1)C1=Cc2ccccc2OC1	2	1.3*	3	18*	9.6*	1	8.0*	22*	1
O=C(c1cccc(NS(=O)(=O)c2ccc(Br)cc2)c1)N1CCN(c2ccccc2O)CC1	-1	-1	0	1	0	x	x	x	x
COc1ccc(CCNc2cc(C)nc3c(-c4ccccc4OC)cnn23)cc1OC	0	-1	-1	-1	-3	x	x	x	x
CC(C)CC(N)c1csc(NC(=O)Nc2ccccc2C(C)(C)C)n1 (stereo unspecified)	x	-2	-1	2	0	x	x	x	x
Cc1nc(NC(=O)CSc2nnc(C3CC3)n2N)c(Cl)cc1Cl	0	-1	0	-2	0	x	x	x	x
N#Cc1ccc(S(=O)(=O)NCC2CCN(C(=O)C(=O)c3cc4ccccc4o3)CC2)cc1	x	-1	-1	-2	0	x	x	x	x
Cc1cc(NC(=O)CSc2nc3sc4c(c3c(=O)n2C)CCCC4)no1	0	-1	0	-4	-2	x	x	x	x
COc1ncccc1C(=O)N1CCCC(C(=O)Nc2cccc(-c3ccc(F)cc3)c2)C1 (stereo unspecified)	-1	-2	-2	-4	-4	x	x	x	x
O=C(O)c1ccc(Nc2nc3c(s2)CCCC3)cc1	-5	-2	0	-9	-2	x	x	x	x
Cc1cc(NC(=O)CSc2nnc(-c3cccc(Cl)c3)o2)no1	1	-1	0	0	-3	x	x	x	x
O=C(Nc1ccc2c(c1)CCC2)c1ccc(Cl)nc1	4.7*	1.2*	3.8*	19*	7.7*	1	9.3*	21*	1
SMILES	DAX1 inh-1	ssDAF-12 act	DAX1 inh-2	hgDAF12 agonist	hcDAF12 agonist	LXR ag	hcDAF12 ag	hgDAF12 ag	LXR ag 2
Cc1ccc(NC2CC(=O)N(c3ccc(C)cc3)C2=O)cc1 (stereo unspecified)	-1	-1	0	-2	2	x	x	x	x
O=C(Nc1ccc(CN2CCOCC2)cc1)c1ccc(Cl)cc1Cl	-1	-2	-1	-2	-4	x	x	x	x
CCCCCCN1CCN(C2CN(Cc3cn(Cc4ccc(C(F)(F)F)cc4)nn3)S(=O)(=O)C2)CC1 (stereo unspecified)	x	-1	-2	-3	-2	x	x	x	x
O=[N+]([O-])c1ccccc1-c1cc(-c2ccccc2O)n[nH]1	1	1	2	16*	7.9*	1	4	13*	0
Cc1cc2nn(-c3ccc(F)cc3)nc2cc1N	3	1.4*	4.0*	18*	14*	2	16*	24*	1
O=[N+]([O-])c1cccc(-c2csc(Nc3ccccc3)n2)c1	2	0.9*	0	14*	6.8*	1	8.0*	17*	0
COc1ccc(NC(=O)n2ncc3c(C)cccc32)cc1	4	0	3	14*	12*	1	11*	21*	1
O=C(NCC1CCN(C(=O)C(=O)c2cc3ccccc3o2)CC1)c1cccnc1	x	-1	1	-2	-1	x	x	x	x
Cc1cc(O)ccc1N/C=C/c1onc(C)c1[N+](=O)[O-]	1	0.9*	2	17*	7.9*	1	6.2*	15*	1
CCc1cccc(NC(=O)c2cnn(-c3ccccc3)c2C)c1	4	0	3	19*	7.9*	1	4	16*	1
Cc1ccccc1NC(=O)c1cc2ccccc2o1	3	0	2	14*	7.7*	1	9.2*	16*	1
CCNC(=S)/N=C(\N)Nc1nc(C)c2cc(C)ccc2n1	4.6*	0	4.3*	14*	6.6*	1	7.6*	13*	0
O=C(Nc1ccc2[nH]ccc2c1)c1ccc(F)cc1	-3	1.5*	3	16*	8.2*	2	5.9*	20*	1
CCCCOCCCNC(=O)C[C@H]1C[C@@]2(C(=O)OC)C(=C[C@H](C(C)(C)C)O[C@@H]2C)N(Cc2ccc3c(c2)OCO3)C1=O	x	-1	-1	1	-1	x	x	x	x
COc1cc(OC)cc(-c2nc3ccccc3s2)c1	2	1	1	17*	8.6*	1	13*	15*	1
